# Measured values taken from the supplement of paper PMC8728848.
# This is one part of a sample in which the strongest signals are shown more often than they occur.
# B1: PILRa (Homo sapiens), Q9UKJ1 (protein)
# chain: MGRPLLLPLLPLLLPPAFLQPSGSTGSGPSYLYGVTQPKHLSASMGGSVEIPFSFYYPWELATAPDVRISWRRGHFHRQSFYSTRPPSIHKDYVNRLFLNWTEGQKSGFLRISNLQKQDQSVYFCRVELDTRSSGRQQWQSIEGTKLSITQAVTTTTQRPSSMTTTWRLSSTTTTTGLRVTQGKRRSDSWHISLETAVGVAVAVTVLGIMILGLICLLRWRRRKGQQRTKATTPAREPFQNTEEPYENIRNEGQNTDPKLNPKDDGIVYASLALSSSTSPRAPPSHRPLKSPQNETLYSVLKA
# How the values were obtained:
# Experiment in all cases: glycan array binding signal (z-score within array); higher = stronger binding
# Conditions in all cases: glycan notation: IUPAC condensed, linker removed
# [1] = target: Fuc(a1-2)Gal(b1-3)GalNAc(b1-4)[Neu5Ac(a2-3)]Gal(b1-4)Glc
# Procedure, shortened: (§1)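 The binding signal is a Z-score computed within each array and averaged over linkers. Arrays of the same protein sequence at different concentrations or buffers were also averaged together. Data originate from 3228 arrays in the Consortium for Functional Glycomics database, kept only where the protein sequence was available.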
# [2] = target: Fuc(a1-2)Gal(b1-3)[Fuc(a1-4)]GlcNAc(b1-2)Man(a1-3)[Fuc(a1-2)Gal(b1-3)[Fuc(a1-4)]GlcNAc(b1-2)Man(a1-6)]Man(b1-4)GlcNAc(b1-4)GlcNAc
# Procedure, shortened: as §1
# [3] = target: Fuc(a1-2)Gal(b1-4)[Fuc(a1-3)]GlcNAc(b1-2)[Fuc(a1-2)Gal(b1-4)[Fuc(a1-3)]GlcNAc(b1-4)]Man(a1-3)[Fuc(a1-2)Gal(b1-4)[Fuc(a1-3)]GlcNAc(b1-2)Man(a1-6)]Man(b1-4)GlcNAc(b1-4)GlcNAc
# Procedure, shortened: as §1
# [4] = target: Fuc(a1-2)Gal(b1-4)[Fuc(a1-3)]GlcNAc(b1-3)GalNAc
# Procedure, shortened: as §1
# [5] = target: Fuc(a1-2)[Gal(a1-3)]Gal(b1-3)GlcNAc(b1-3)GalNAc
# Procedure, shortened: as §1
# [6] = target: Fuc(a1-2)[Gal(a1-3)]Gal(b1-4)[Fuc(a1-3)]GlcNAc(b1-3)GalNAc
# Procedure, shortened: as §1
# [7] = target: Fuc(a1-2)[GalNAc(a1-3)]Gal(b1-3)GalNAc(a1-3)[Fuc(a1-2)]Gal(b1-4)GlcNAc
# Procedure, shortened: as §1
# [8] = target: Fuc(a1-2)[GalNAc(a1-3)]Gal(b1-3)GlcNAc(b1-3)GalNAc
# Procedure, shortened: as §1
# [9] = target: Fuc(a1-2)[GalNAc(a1-3)]Gal(b1-4)GlcNAc(b1-3)GalNAc
# Procedure, shortened: as §1
# [10] = target: Fuc(a1-2)[GalNAc(a1-3)]Gal(b1-4)[Fuc(a1-3)]GlcNAc(b1-3)GalNAc
# Procedure, shortened: as §1
# [11] = target: Fuc(a1-3)[Gal(b1-4)]GlcNAc(b1-2)Man(a1-6)[Gal(b1-4)GlcNAc(b1-2)Man(a1-3)]Man(b1-4)GlcNAc(b1-4)GlcNAc
# Procedure, shortened: as §1
# [12] = target: Fuc(a1-3)[Gal3S(b1-4)]GlcNAc6S
# Procedure, shortened: as §1
# [13] = target: Fuc(a1-3)[GalNAc(b1-4)]GlcNAc
# Procedure, shortened: as §1
# [14] = target: Gal(a1-3)Gal(b1-3)GlcNAc(b1-2)Man(a1-3)[Gal(a1-3)Gal(b1-3)GlcNAc(b1-2)Man(a1-6)]Man(b1-4)GlcNAc(b1-4)GlcNAc
# Procedure, shortened: as §1
# Gal(b1-2)Gal = target: Gal(b1-2)Gal
# Procedure, shortened: as §1
# [15] = target: Gal(b1-3)GlcNAc(b1-3)Gal(b1-3)GlcNAc
# Procedure, shortened: as §1
# [16] = target: Gal(b1-3)GlcNAc(b1-6)Gal(b1-4)GlcNAc
# Procedure, shortened: as §1
# [17] = target: Gal(b1-4)GlcNAc(b1-3)[GlcNAc(b1-6)]Gal(b1-4)GlcNAc
# Procedure, shortened: as §1
# Gal(b1-6)Gal = target: Gal(b1-6)Gal
# Procedure, shortened: as §1
# Gal3S(b1-4)Glc6S = target: Gal3S(b1-4)Glc6S
# Procedure, shortened: as §1
# Gal3S(b1-4)GlcNAc6S = target: Gal3S(b1-4)GlcNAc6S
# Procedure, shortened: as §1
# [18] = target: GalNAc(a1-3)GalNAc(a1-3)Gal(a1-4)Gal(b1-4)GlcNAc
# Procedure, shortened: as §1
# GalNAc(b1-3)Gal = target: GalNAc(b1-3)Gal
# Procedure, shortened: as §1
# [19] = target: GalNAc(b1-3)Gal(a1-4)Gal(b1-4)GlcNAc(b1-3)Gal(b1-4)Glc
# Procedure, shortened: as §1
# [20] = target: GalNAc(b1-3)Gal(a1-6)Gal(b1-4)Glc
# Procedure, shortened: as §1
# GlcA(b1-3)GlcNAc = target: GlcA(b1-3)GlcNAc
# Procedure, shortened: as §1
# [21] = target: GlcNAc(a1-3)Gal(b1-4)GlcNAc
# Procedure, shortened: as §1
# [22] = target: GlcNAc(b1-3)Gal(b1-4)GlcNAc(b1-3)Gal(b1-4)GlcNAc
# Procedure, shortened: as §1
# [23] = target: GlcNAc(b1-4)[GlcNAc(b1-6)]GalNAc
# Procedure, shortened: as §1
# Man(a1-2)Man(a1-3)Man = target: Man(a1-2)Man(a1-3)Man
# Procedure, shortened: as §1
# Neu5Ac(a2-3)Gal = target: Neu5Ac(a2-3)Gal
# Procedure, shortened: as §1
# [24] = target: Neu5Ac(a2-3)Gal(b1-3)GalNAc(b1-4)[Neu5Ac(a2-3)]Gal(b1-4)Glc
# Procedure, shortened: as §1
# [25] = target: Neu5Ac(a2-3)Gal(b1-3)GlcNAc
# Procedure, shortened: as §1
# [26] = target: Neu5Ac(a2-3)Gal(b1-3)GlcNAc(b1-3)Gal(b1-3)GlcNAc
# Procedure, shortened: as §1
# Neu5Ac(a2-3)Gal(b1-4)Glc = target: Neu5Ac(a2-3)Gal(b1-4)Glc
# Procedure, shortened: as §1
# [27] = target: Neu5Ac(a2-3)Gal(b1-4)GlcNAc(b1-3)Gal(b1-4)GlcNAc
# Procedure, shortened: as §1
# [28] = target: Neu5Ac(a2-3)Gal(b1-4)GlcNAc(b1-3)Gal(b1-4)GlcNAc(b1-3)Gal(b1-4)GlcNAc
# Procedure, shortened: as §1
# [29] = target: Neu5Ac(a2-3)Gal(b1-4)GlcNAc(b1-3)Gal(b1-4)[Fuc(a1-3)]GlcNAc
# Procedure, shortened: as §1
# [30] = target: Neu5Ac(a2-3)Gal(b1-4)[Fuc(a1-3)]GlcNAc6S
# Procedure, shortened: as §1
# [31] = target: Neu5Ac(a2-6)Gal(b1-4)GlcNAc(b1-2)Man(a1-3)[Man(a1-6)]Man(b1-4)GlcNAc(b1-4)GlcNAc
# Procedure, shortened: as §1
# [32] = target: Neu5Gc(a2-3)Gal(b1-4)[Fuc(a1-3)]GlcNAc
# Procedure, shortened: as §1
binder,measurement,setting,value
B1,glycan array binding signal (z-score),[1],-0.102
same,glycan array binding signal (z-score),[2],4.38
same,glycan array binding signal (z-score),[3],4.02
same,glycan array binding signal (z-score),[4],5.45
same,glycan array binding signal (z-score),[5],0.023
same,glycan array binding signal (z-score),[6],3.41
same,glycan array binding signal (z-score),[7],-0.142
same,glycan array binding signal (z-score),[8],4.4
same,glycan array binding signal (z-score),[9],-0.194
same,glycan array binding signal (z-score),[10],9.37
same,glycan array binding signal (z-score),[11],-0.546
same,glycan array binding signal (z-score),[12],-0.051
same,glycan array binding signal (z-score),[13],-0.102
same,glycan array binding signal (z-score),[14],4.98
same,glycan array binding signal (z-score),Gal(b1-2)Gal,0.001
same,glycan array binding signal (z-score),[15],0.263
same,glycan array binding signal (z-score),[16],-0.136
same,glycan array binding signal (z-score),[17],-0.338
same,glycan array binding signal (z-score),Gal(b1-6)Gal,-0.177
same,glycan array binding signal (z-score),Gal3S(b1-4)Glc6S,0.618
same,glycan array binding signal (z-score),Gal3S(b1-4)GlcNAc6S,-0.01
same,glycan array binding signal (z-score),[18],-0.27
same,glycan array binding signal (z-score),GalNAc(b1-3)Gal,0.508
same,glycan array binding signal (z-score),[19],-0.169
same,glycan array binding signal (z-score),[20],-0.215
same,glycan array binding signal (z-score),GlcA(b1-3)GlcNAc,6.02
same,glycan array binding signal (z-score),[21],0.089
same,glycan array binding signal (z-score),[22],-0.259
same,glycan array binding signal (z-score),[23],-0.213
same,glycan array binding signal (z-score),Man(a1-2)Man(a1-3)Man,-0.144
same,glycan array binding signal (z-score),Neu5Ac(a2-3)Gal,-0.314
same,glycan array binding signal (z-score),[24],-0.281
same,glycan array binding signal (z-score),[25],0.854
same,glycan array binding signal (z-score),[26],-0.15
same,glycan array binding signal (z-score),Neu5Ac(a2-3)Gal(b1-4)Glc,-0.248
same,glycan array binding signal (z-score),[27],1.17
same,glycan array binding signal (z-score),[28],-0.327
same,glycan array binding signal (z-score),[29],-0.125
same,glycan array binding signal (z-score),[30],-0.092
same,glycan array binding signal (z-score),[31],-0.177
same,glycan array binding signal (z-score),[32],-0.343
